# Results with a measured potency or affinity are listed apart. Active and inactive are the calls of the source. How the calls were made is not given here.
# Assay: host cell cytotoxicity of antiviral hits, dose response, cytotoxicity control for West Nile virus antiviral project, secondary assay (AID 1650)
# Details: Mammalian host cell viability, cytotoxicity counter-screen; series mostly up to 10 µM; viability: at the top concentration
row,Compound,viability
1,COc1ccc(NC(=O)CSc2nc3ccccc3c(=O)n2CCCN2CCC(C)CC2)c(OC)c1,81.7% [at 20 µM] (inactive)
2,CC(=O)Oc1ccc(-c2ccc(C(=O)OCC(=O)N(C)CC(=O)Nc3ccccc3Cl)cc2)cc1,77.2% (inactive)
3,CN1CCN(CC(=O)Nc2c(C(=O)c3ccccc3)oc3ccccc23)CC1,77.5% (inactive)
4,CN(C)CCCN(C(=O)c1ccc2c(c1)CCCC2)c1nc2ccc(F)cc2s1,77.9% [at 20 µM] (inactive)
5,Cc1ccc(S(=O)(=O)c2c(N)n(CCCN(C)C)c3nc4ccccc4nc23)cc1,87% [at 20 µM] (inactive)
6,CN1CCN(Cc2nc3ccccc3c(=O)n2Cc2nc(-c3ccccc3F)cs2)CC1,78% (inactive)
7,CN(C)CC(O)COc1ccc(C(C)(C)c2ccc(OCC(O)CN(C)C)cc2)cc1 (centres undefined),89.6% (inactive)
8,CN(C)CCNc1ncnc2c1sc1nc(-c3ccccc3)c3c(c12)CCCC3,78.4% (inactive)
9,CC1CCCN(Cc2c(O)ccc3c(=O)c(-c4nc5ccccc5s4)c(N)oc23)C1 (centres undefined),83.4% (inactive)
10,CN1CCN(c2ccc(C(F)(F)F)cc2NC(=O)Nc2ccccc2)CC1,79.8% (inactive)
11,O=C(NCCOc1ccccc1Cl)c1ncn[nH]1,96.6% [at 20 µM] (inactive)
12,O=C1OC(N2CCN(Cc3ccccc3)CC2)c2ccccc21 (centres undefined),98.3% [at 20 µM] (inactive)
13,COc1cc(CNC(C)(C)C)cc(Br)c1OCc1cccs1,88.1% [at 20 µM] (inactive)
14,Cc1ccccc1CN(CC(=O)Nc1cccc([N+](=O)[O-])c1)S(=O)(=O)c1ccc(Cl)cc1,80.2% (inactive)
15,O=C(COc1ccc(Cl)cc1)NCCSCc1cccc(Cl)c1,90.4% [at 20 µM] (inactive)
16,COc1ccc(-c2csc(N(CCCN(C)C)C(=O)c3ccccc3Cl)n2)cc1,76.9% (inactive)
17,C=CCn1c(SCc2csc(-c3ccc(Cl)cc3)n2)nnc1-c1ccccc1OC,73% [at 20 µM] (inactive)
18,COC(=O)c1c(NC(=O)CCS(=O)(=O)c2ccccc2)sc2c1CCN(C)C2,73.3% [at 20 µM] (inactive)
19,Cc1cccc2cc(CN(CCCN(C)C)C(=S)NCCc3ccccc3)c(=O)[nH]c12,75.7% [at 20 µM] (inactive)
20,Cn1cc([N+](=O)[O-])c(C(=O)Nc2ccn(C34CC5CC(CC(C5)C3)C4)n2)n1,74.4% (inactive)
21,CC(C)n1cc(/C=C2/SC(=O)N(CC(=O)Nc3ccc4c(c3)OCO4)C2=O)c2ccccc21,83.5% [at 20 µM] (inactive)
22,CCN(CC)CCNC(=O)c1ccc(NC(=O)/C=C/c2ccc3ccccc3n2)cc1,86.2% (inactive)
23,CCN1CCN(c2cc(C)c3cc(NC(=S)N4CCCC(C)C4)ccc3n2)CC1 (centres undefined),78.8% (inactive)
24,COc1cc(C(CCN2CCCC(C)C2)c2c(OC)cc(OC)c3c(-c4ccccc4)cc(=O)oc23)cc(OC)c1OC (centres undefined),86.6% [at 20 µM] (inactive)
